Measured values as given in PubChem BioAssay (Tox21).
Inconclusive results are not listed. Activity calls are given as the source filed them. Unless noted, calls follow the shape of the dose curve; as a rule, active = well fitted curve in the direction sought with a large enough effect in the repeat runs; inconclusive = weak or mixed curves; inactive = no such curve, though single readings can be large; an effect the other way counts as inactive or inconclusive.

Assays:
[1] = qHTS assay to identify small molecule agonists of the peroxisome proliferator-activated receptor delta (PPARd) signaling pathway - cell viability counter screen (AID 743211); conditions: PPARd-bla HEK293H viability, CellTiter-Glo luminescence, 17 h; series mostly up to 62.6 µM; also: % is scaled to controls: 0 for no effect and ±100 for the full control effect; nearly all actives have a fitted effect of over 55% in size
In short: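 Following 5 h plating at 37 C and 5% CO2, PPARd UAS-bla HEK293H cells took up test compounds for 17 h. Viability was quantified by luminescence 30 min after CellTiter-Glo addition at room temperature.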

[2] = target: Peroxisome proliferator-activated receptor delta (Homo sapiens) (UniProt Q03181); experiment: qHTS assay to identify small molecule agonists of the peroxisome proliferator-activated receptor delta (PPARd) signaling pathway (AID 743212; calls by dose curve; also: % is scaled to controls: 0 for no effect and ±100 for the full control effect); conditions: HEK293H PPARd-UAS-bla, beta-lactamase FRET ratio, 17 h; series mostly up to 62.6 µM
Peroxisome proliferator-activated receptor delta (Homo sapiens), sequence (Q03181 whole entry, looked up): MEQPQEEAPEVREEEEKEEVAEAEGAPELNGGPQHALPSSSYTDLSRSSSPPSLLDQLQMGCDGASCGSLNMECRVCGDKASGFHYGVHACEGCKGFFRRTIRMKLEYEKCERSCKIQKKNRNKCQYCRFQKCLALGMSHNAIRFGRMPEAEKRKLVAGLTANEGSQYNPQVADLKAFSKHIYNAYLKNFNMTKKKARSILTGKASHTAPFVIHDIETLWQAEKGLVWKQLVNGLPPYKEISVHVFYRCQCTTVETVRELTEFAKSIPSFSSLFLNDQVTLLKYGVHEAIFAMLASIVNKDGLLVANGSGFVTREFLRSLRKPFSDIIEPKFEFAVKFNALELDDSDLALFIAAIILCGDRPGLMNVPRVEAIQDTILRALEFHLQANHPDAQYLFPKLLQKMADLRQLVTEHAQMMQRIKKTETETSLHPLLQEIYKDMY
In short: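 Quantitative high-throughput agonist screen in a HEK293H beta-lactamase reporter line under UAS control. Compounds in DMSO, at 37 C. Fluorescence read after 2 h with FRET substrate at room temperature.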

[3] = qHTS assay to identify small molecule antagonists of the peroxisome proliferator-activated receptor delta (PPARd) signaling pathway - cell viability counter screen (AID 743213); conditions: PPARd-bla HEK293H viability, CellTiter-Glo luminescence, 17 h; series mostly up to 62 µM; also: % is scaled to controls: 0 for no effect and ±100 for the full control effect; nearly all actives have a fitted effect of over 50% in size
In short: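 Agonist-stimulated (L165041, 300 nM final) HEK293H PPARd UAS-bla cells are exposed to compounds for 17 h at 37 C, and ATP-based luminescence (CellTiter-Glo) from the same wells reports cytotoxicity.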

[4] = target: Peroxisome proliferator-activated receptor delta (Homo sapiens) (UniProt Q03181); experiment: qHTS assay to identify small molecule antagonists of the peroxisome proliferator-activated receptor delta (PPARd) signaling pathway (AID 743215; active = well fitted inhibition curve with a large enough effect in the signal ratio in the repeat runs, not every such curve was filed as active; the % refers to the signal ratio; also: % is scaled to controls: 0 for no effect and ±100 for the full control effect); conditions: HEK293H PPARd-UAS-bla, beta-lactamase FRET ratio, antagonist, 17 h; series mostly up to 62 µM
In short: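 PPARd-bla HEK293H cells (UAS-bla reporter) preincubated 5 h, then given compound plus 300 nM final L165041 agonist for 17 h at 37 C. Beta-lactamase activity read by LiveBLAzer B/G FRET substrate fluorescence after 2 h at room temperature.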

[5] = target: Bile acid receptor (Homo sapiens) (UniProt Q96RI1); experiment: qHTS assay to identify small molecule antagonists of the farnesoid-X-receptor (FXR) signaling pathway (AID 743217; active = well fitted inhibition curve with a large enough effect in the signal ratio in the repeat runs, not every such curve was filed as active; the % refers to the signal ratio; also: % is scaled to controls: 0 for no effect and ±100 for the full control effect); conditions: HEK293T FXR-UAS-bla, beta-lactamase ratio, CDCA-stimulated, 16 h; series mostly up to 62.6 µM
Bile acid receptor (Homo sapiens), sequence (Q96RI1 whole entry, looked up): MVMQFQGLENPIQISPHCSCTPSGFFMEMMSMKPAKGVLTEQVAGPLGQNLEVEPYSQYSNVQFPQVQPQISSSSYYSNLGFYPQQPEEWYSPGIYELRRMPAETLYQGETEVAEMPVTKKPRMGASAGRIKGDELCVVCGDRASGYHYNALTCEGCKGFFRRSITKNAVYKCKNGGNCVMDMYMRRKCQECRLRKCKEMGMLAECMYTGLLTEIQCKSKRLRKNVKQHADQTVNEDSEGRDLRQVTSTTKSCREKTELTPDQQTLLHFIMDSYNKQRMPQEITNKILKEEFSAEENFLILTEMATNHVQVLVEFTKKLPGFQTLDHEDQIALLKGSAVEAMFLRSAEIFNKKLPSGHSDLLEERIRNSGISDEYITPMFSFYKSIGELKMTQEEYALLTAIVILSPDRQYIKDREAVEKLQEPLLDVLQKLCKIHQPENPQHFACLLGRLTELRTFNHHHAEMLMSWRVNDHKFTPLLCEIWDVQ
In short: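 FXR-UAS-bla HEK 293T cells (beta-lactamase reporter) given compound plus chenodeoxycholic acid (50 uM final), 16 h at 37C. LiveBLAzer B/G FRET substrate added for 2 h at room temperature; fluorescence read.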

[6] = qHTS assay to identify small molecule agonists of the farnesoid-X-receptor (FXR) signaling pathway - cell viability counter screen (AID 743218); conditions: FXR-bla HEK293T viability, CellTiter-Glo luminescence, 16 h; series mostly up to 62.6 µM; also: % is scaled to controls: 0 for no effect and ±100 for the full control effect; nearly all actives have a fitted effect of over 45% in size
In short: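 FXR-UAS-bla HEK 293T cells exposed to compounds for 16 h at 37C. Cytotoxicity read in the same wells by CellTiter-Glo luminescence after 30 min at room temperature, following the beta-lactamase FRET read.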

[7] = target: Bile acid receptor (Homo sapiens) (UniProt Q96RI1); experiment: qHTS assay to identify small molecule agonists of the farnesoid-X-receptor (FXR) signaling pathway (AID 743220; active = well fitted activation curve with a large enough effect in the signal ratio in the repeat runs, not every such curve was filed as active; the % refers to the signal ratio; also: % is scaled to controls: 0 for no effect and ±100 for the full control effect); conditions: HEK293T FXR-UAS-bla, beta-lactamase FRET ratio, 16 h; series mostly up to 62.6 µM
In short: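 Beta-lactamase reporter under UAS control in GeneBLAzer FXR HEK 293T cells (5000/well) measured with LiveBLAzer FRET substrate after 2 h at room temperature. Compound exposure lasted 16 h at 37C.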

[8] = qHTS assay to identify small molecule agonists of the vitamin D receptor (VDR) signaling pathway - cell viability counter screen (AID 743224); conditions: VDR-bla HEK293T viability, CellTiter-Glo luminescence, 16 h; series mostly up to 62.6 µM; also: % is scaled to controls: 0 for no effect and ±100 for the full control effect; nearly all actives have a fitted effect of over 50% in size
In short: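 VDR-bla cells, 4 h after plating, exposed to compounds for 16 h at 37C; viability then read in the same wells as CellTiter-Glo luminescence after 30 min at room temperature, following the bla FRET read.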

[9] = qHTS assay to identify small molecule agonists of the NFkB signaling pathway (AID 1159509; active = well fitted curve in the direction sought with a large enough effect in the signal ratio in the repeat runs, not every such curve was filed as active; the % refers to the signal ratio; also: % is scaled to controls: 0 for no effect and ±100 for the full control effect); conditions: NFkB-bla ME-180 cells, beta-lactamase FRET ratio, 5 h; series mostly up to 61 µM
In short: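 After overnight attachment, reporter cells received test compounds, DMSO or positive controls and were incubated 5 hr at 37 C. FRET substrate was then added for 1.5 hr at room temperature before dual-emission fluorescence reading.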

[10] = qHTS assay to identify small molecule agonists of the NFkB signaling pathway - cell viability counter screen (AID 1159515; calls by dose curve; also: % is scaled to controls: 0 for no effect and ±100 for the full control effect; nearly all actives have a fitted effect of over 55% in size); conditions: NFkB-bla ME-180 viability, CellTiter-Glo luminescence, 5 h; series mostly up to 61 µM
In short: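 NFkB-bla ME-180 cells, 2,000/well, plated overnight at 37 C; compound added for 5 hr at 37 C. Viability read in the same wells as the bla reporter, by CellTiter-Glo luminescence after 30 min at room temperature.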

[11] = qHTS assay to identify small molecule agonists of the endoplasmic reticulum stress response signaling pathway (AID 1159516; active = well fitted activation curve with a large enough effect in the signal ratio in the repeat runs, not every such curve was filed as active; the % refers to the signal ratio; also: % is scaled to controls: 0 for no effect and ±100 for the full control effect); conditions: ESRE-bla HeLa, ER stress beta-lactamase reporter, 5 h; series mostly up to 61 µM
In short: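 CellSensor ESRE-bla HeLa cells, 1,500 per well, plated overnight, then exposed to compounds for 5 hr at 37 C. Beta-lactamase reporter read with LiveBLAzer B/G FRET substrate after 2 hr at room temperature, 405 nm excitation, 460 and 530 nm emission.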

[12] = qHTS assay to identify small molecule antagonists of the retinoid-related orphan receptor gamma (ROR-gamma) signaling pathway - cell viability counter screen (AID 1159520); conditions: Tet-on RORgamma CHO cells viability, ATP luminescence, 16 h; series mostly up to 92.4 µM; also: % is scaled to controls: 0 for no effect and ±100 for the full control effect; nearly all actives have a fitted effect of over 50% in size
In short: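 Tet-on ROR gamma CHO cells were given compounds for 2 hr, then doxycycline hyclate at 1 uM final, and incubated 16 hr at 37 C. Viability was measured as ATP content by CellTiter-Glo luminescence.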

[13] = target: Nuclear receptor ROR-gamma (Homo sapiens) (UniProt P51449); experiment: qHTS assay to identify small molecule antagonists of the retinoid-related orphan receptor gamma (ROR-gamma) signaling pathway (AID 1159521;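 also: CHO cells with doxycycline inducible ROR-gamma driving an RORE luciferase reporter; top concentration of the series differs between compounds; % is scaled to controls: 0 for no effect and ±100 for the full control effect; nearly all actives have a fitted effect of over 50% in size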); conditions: Tet-on RORgamma CHO cells, RORE-luciferase, 16 h; series mostly up to 92.4 µM
In short: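 Screening format: cell-based luciferase reporter in CHO cells with doxycycline-inducible RORγ. Compound pre-exposure lasts 2 h, doxycycline is 1 uM final, induction runs 16 h at 37 C, and ONE-Glo luminescence is read.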

[14] = qHTS assay to identify small molecule agonists of the AP-1 signaling pathway - cell viability counter screen (AID 1159525; calls by dose curve; also: nearly all actives have a fitted effect of over 55% in size); conditions: ME-180 AP-1-bla cells viability, ATP luminescence, 5 h; series mostly up to 76.8 µM
In short: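 AP-1-bla ME-180 cells in Opti-MEM with 0.5% dialyzed FBS, compound exposure 5 h at 37 C in 15-point titration. Viability read in the same wells as ATP content by CellTiter-Glo luminescence, normalised to tetra-n-octylammonium bromide and DMSO controls.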

[15] = qHTS assay to identify small molecule agonists of the AP-1 signaling pathway (AID 1159526; calls by dose curve; also: % is scaled to controls: 0 for no effect and ±100 for the full control effect); conditions: ME-180 (cervical carcinoma) AP-1-bla reporter, beta-lactamase FRET ratio, 5 h; series mostly up to 76.8 µM
[16] = qHTS assay to identify small molecule antagonists of the farnesoid-X-receptor (FXR) signaling pathway - cell viability counter screen (AID 743221; active = well fitted cell-killing curve with a large enough effect in the repeat runs, not every such curve was filed as active); conditions: FXR-bla HEK293T viability, CellTiter-Glo luminescence, 16 h; series mostly up to 62.6 µM
In short: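 Compound effects on cell number were measured as CellTiter-Glo luminescence in HEK 293T cells expressing FXR-UAS-bla, after 16 h at 37 C with 50 uM CDCA (final).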

[17] = target: Vitamin D3 receptor (Homo sapiens) (UniProt P11473); experiment: qHTS assay to identify small molecule agonists of the vitamin D receptor (VDR) signaling pathway (AID 743222; calls by dose curve; also: % is scaled to controls: 0 for no effect and ±100 for the full control effect); conditions: HEK293T VDR-UAS-bla, beta-lactamase FRET ratio, 16 h; series mostly up to 63.5 µM
Vitamin D3 receptor (Homo sapiens), sequence (P11473 whole entry, looked up): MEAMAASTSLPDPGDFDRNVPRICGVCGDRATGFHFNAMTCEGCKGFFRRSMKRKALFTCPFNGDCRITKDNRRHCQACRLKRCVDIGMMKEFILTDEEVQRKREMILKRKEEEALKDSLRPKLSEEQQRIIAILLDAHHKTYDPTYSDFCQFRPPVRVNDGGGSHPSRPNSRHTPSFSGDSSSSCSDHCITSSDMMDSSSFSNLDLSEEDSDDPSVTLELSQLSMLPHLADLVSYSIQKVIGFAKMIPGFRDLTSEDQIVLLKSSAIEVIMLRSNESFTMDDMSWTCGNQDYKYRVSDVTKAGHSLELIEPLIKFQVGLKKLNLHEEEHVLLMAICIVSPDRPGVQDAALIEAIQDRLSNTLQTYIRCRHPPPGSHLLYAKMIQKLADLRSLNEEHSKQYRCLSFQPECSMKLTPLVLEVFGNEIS
In short: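 VDR-bla cells plated 4 h at 37 C, then exposed to compounds for 16 h at 37 C. Beta-lactamase reporter activity measured by fluorescence after 2 h room-temperature loading with LiveBLAzer B/G FRET substrate.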

[18] = target: Vitamin D3 receptor (Homo sapiens) (UniProt P11473); experiment: qHTS assay to identify small molecule antagonists of the vitamin D receptor (VDR) signaling pathway (AID 743223; active = well fitted inhibition curve with a large enough effect in the signal ratio in the repeat runs, not every such curve was filed as active; the % refers to the signal ratio; also: % is scaled to controls: 0 for no effect and ±100 for the full control effect); conditions: VDR-UAS-bla HEK293T, beta-lactamase FRET ratio, 16 h; series mostly up to 61 µM
In short: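 Beta-lactamase activity in VDR-bla cells is measured by FRET substrate fluorescence (2 h, room temperature) after cells spend 16 h at 37C with test compound and 3 nM final 1alpha,25-dihydroxyvitamin D3.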

[19] = qHTS assay to identify small molecule antagonists of the vitamin D receptor (VDR) signaling pathway - cell viability counter screen (AID 743225); conditions: VDR-bla HEK293T viability, CellTiter-Glo luminescence, 16 h; series mostly up to 61 µM
In short: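 In this counter screen, VDR-bla HEK 293T cells receive test compound plus 3 nM final calcitriol for 16 h at 37C. Room-temperature steps of 2 h with the beta-lactamase substrate, then 30 min with CellTiter-Glo, precede the luminescence read.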

CCCCCCCCCCCCCCCC(=O)OCC
inactive: Potency [1] | outcome [2] | Potency [3] | Potency [4] | outcome [5] | Potency [6] | Potency [7] | Potency [8] | outcome [9] | Potency [10] | Potency [11] | Potency [12] | Potency [13] | Potency [14] | outcome [15]

O=CNNC=O
inactive: Potency [1] | outcome [2] | Potency [3] | Potency [4] | Potency [6] | Potency [16] | outcome [17] | outcome [18] | Potency [8] | Potency [19] | outcome [9] | Potency [10] | Potency [11] | Potency [12] | Potency [13] | Potency [14] | outcome [15]

C=CCOC(=O)COCCC(C)C
inactive: Potency [1] | outcome [2] | Potency [3] | Potency [16] | Potency [8] | outcome [9] | Potency [10] | Potency [11] | Potency [12] | Potency [13] | Potency [14] | outcome [15]

Nc1ccc(S(=O)(=O)NCc2ccccc2)cc1
inactive: Potency [1] | outcome [2] | outcome [5] | Potency [6] | Potency [7] | outcome [17] | Potency [8] | outcome [9] | Potency [10] | Potency [11] | Potency [12] | Potency [13] | Potency [14] | outcome [15]

Cc1cccc(C)c1NC(=O)c1cc(S(N)(=O)=O)c(Cl)cc1O
inactive: Potency [1] | Potency [3] | Potency [4] | outcome [5] | Potency [6] | Potency [7] | Potency [16] | outcome [17] | outcome [18] | Potency [19] | outcome [9] | Potency [10] | Potency [11] | Potency [12] | Potency [13] | Potency [14] | outcome [15]

O=C(NS(=O)(=O)/C=C/c1ccccc1)c1ccc(F)cc1Cl
inactive: Potency [1] | outcome [2] | Potency [3] | Potency [4] | Potency [16] | Potency [8] | Potency [19] | outcome [9] | Potency [10] | Potency [11] | Potency [12] | Potency [13] | Potency [14] | outcome [15]

CCC(Cl)CC(Cl)C(Cl)C(Cl)C(Cl)C(C)Cl (centres undefined)
inactive: activity change, negative = cytotoxicity [1] -18.5% [at 13.2 µM] | activation [2] -9.79% [at 13.2 µM] | ratio activity, negative = inhibition [4] -24% [at 13.7 µM] | activity change, negative = cytotoxicity [16] -0.0192% [at 13.2 µM] | viability change, negative = cytotoxic [19] 6.69% [at 15.1 µM] | activation [9] -0.489% [at 15.1 µM] | activity, negative = cytotoxic [10] 0.94% [at 15.1 µM] | activation [11] -4.87% [at 15.1 µM] | activity, negative = cytotoxicity [12] 0.516% [at 19 µM] | activity change, negative = inhibition [13] 79.2% [at 19 µM] | viability change, negative = cytotoxic [14] -14.2% [at 15.8 µM] | activation [15] 9.95% [at 15.8 µM]

COC(=O)Nc1nc2ccc(C(=O)C3CC3)cc2[nH]1
inactive: Potency [1] | Potency [3] | Potency [4] | Potency [6] | Potency [8] | Potency [19] | outcome [9] | Potency [10] | Potency [11] | Potency [12] | Potency [13] | Potency [14] | outcome [15]
